Source: PubChem BioAssay AID1159580 (chemical genetic matrix, 2015)
“And” between values parts separate entries of the source, which are not always exact repeats. Equal values may be shown once. The campaign covered roughly 5,500 compounds. About 2,000 (36%) were called active. Inconclusive results (about 18%) are left out. Cut-off read from the data, not from the text of the source: active = normalized growth mostly below about 0.91 (no sharp cut-off); inconclusive = no clear call, values can overlap the other calls; inactive = mostly above about 0.92. The list shows a part of the results.

Assay: chemical genetic growth profiling, strain panel (AID 1159580);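 note: tested at 20 µM; growth read once vehicle control cultures reached saturation at 30 °C; 1 = growth at the plate median or of vehicle wells; lower values mean less growth of the strain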
Conditions: S. cerevisiae deletion strains, growth OD

Measured: normalized growth

CN(C)N=Nc1nc[nH]c1C(N)=O
inactive: locus YAL013W, strain DEP1, hits give low values 1.01 | locus YAL021C, strain ccr4, hits give low values 0.968 | locus YAL026C, strain drs2, hits give low values 1 | locus YAL030W, strain snc1, hits give low values 0.976 | locus YBL061C, strain skt5, hits give low values 0.976 | locus YBR009C, strain hhf1, hits give low values 1.02 | locus YBR021W, strain FUR4, hits give low values 1.02 | locus YBR023C, strain chs3, hits give low values 0.982 | locus YBR171W, strain sec66, hits give low values 0.969 | locus YBR229C, strain ROT2, hits give low values 1.01 | locus YBR231C, strain swc5, hits give low values 0.985 | locus YBR279W, strain paf1, hits give low values 0.966 | locus YCL011C, strain gbp2, hits give low values 0.953 | locus YCL016C, strain dcc1, hits give low values 0.957 | locus YCL029C, strain bik1, hits give low values 1 | locus YCL061C, strain MRC1, hits give low values 0.992 | locus YCL069W, strain vba3, hits give low values 0.984 | locus YCR088W, strain abp1, hits give low values 0.968 | locus YDL005C, strain med2, hits give low values 0.965 | locus YDL035C, strain GPR1, hits give low values 1.02 | locus YDL040C, strain nat1, hits give low values 0.979 | locus YDL074C, strain BRE1, hits give low values 1.01 | locus YDL101C, strain DUN1, hits give low values 1.01 | locus YDL134C, strain PPH21, hits give low values 1.02 | locus YDL185W, strain tfp1, hits give low values 0.997 | locus YDL192W, strain arf1, hits give low values 0.996 | locus YDR001C, strain nth1, hits give low values 0.975 | locus YDR069C, strain doa4, hits give low values 0.976 | locus YDR101C, strain arx1, hits give low values 1.01 | locus YDR137W, strain rgp1, hits give low values 0.975 | locus YDR150W, strain NUM1, hits give low values 1.01 | locus YDR159W, strain sac3, hits give low values 1.02 | locus YDR162C, strain NBP2, hits give low values 1.03 | locus YDR195W, strain ref2 1.01 | locus YDR297W, strain sur2, hits give low values 0.966 | locus YDR318W, strain mcm21, hits give low values 1 | locus YDR334W, strain swr1, hits give low values 0.949 | locus YDR335W, strain msn5, hits give low values 0.965 | locus YDR388W, hits give low values 0.992 | locus YDR392W, strain spt3, hits give low values 0.918 | locus YDR502C, strain sam2, hits give low values 1.01 | locus YEL003W, strain gim4, hits give low values 0.977 | locus YEL037C, strain rad23, hits give low values 0.985 | locus YEL061C, strain CIN8 (second series), hits give low values 0.98 | locus YEL061C, strain CIN8, hits give low values 1.01 | locus YER015W, strain faa2, hits give low values 0.981 | locus YER016W, strain bim1, hits give low values 0.98 | locus YER110C, hits give low values 0.995 | locus YER111C, strain swi4, hits give low values 0.987 | locus YER155C, strain BEM2 (second series), hits give low values 0.998 | locus YER155C, strain BEM2, hits give low values 1 | locus YER167W, strain BCK2, hits give low values 1.02 | locus YFR010W, strain ubp6, hits give low values 0.987 | locus YGL078C, strain dbp3, hits give low values 0.999 | locus YGL086W, strain mad1, hits give low values 1.01 | locus YGL167C, strain pmr1, hits give low values 0.981 | locus YGL173C, strain kem1, hits give low values 0.961 | locus YGL227W, strain vid30, hits give low values 0.979 | locus YGL240W, strain doc1, hits give low values 0.951 | locus YGL248W, strain PDE1, hits give low values 1.01 | locus YGL253W, strain hxk2, hits give low values 0.953 | locus YGR078C, strain PAC10, hits give low values 1 | locus YGR135W, strain pre9, hits give low values 1 | locus YGR252W, strain gcn5, hits give low values 1.05 | locus YHR013C, strain ard1, hits give low values 0.965 | locus YHR027C, strain rpn1, hits give low values 0.967 | locus YHR030C, strain SLT2, hits give low values 1.01 | locus YHR079C, strain IRE1 (second series), hits give low values 1 | locus YHR079C, strain IRE1, hits give low values 1.02 | locus YHR094C, strain hxt1, hits give low values 0.999 | locus YHR129C, strain ARP1, hits give low values 1.01 | locus YHR142W, strain chs7, hits give low values 0.926 | locus YHR200W, strain rpn10, hits give low values 1.01 | locus YIL066C, strain RNR3, hits give low values 1.01 | locus YIL073C, strain SPO22, hits give low values 1.02 | locus YIL125W, strain kgd1, hits give low values 0.995 | locus YIR030C, strain dcg1, hits give low values 1.01 | locus YJL092W, strain hpr5, hits give low values 0.984 | locus YJL095W, strain BCK1 (second series), hits give low values 0.966 | locus YJL095W, strain BCK1, hits give low values 1.01 and 1.03 | locus YJL115W, strain asf1, hits give low values 0.968 | locus YJL129C, strain trk1, hits give low values 0.958 | locus YJL134W, strain LCB3, hits give low values 1 | locus YJL154C, strain vps35, hits give low values 0.954 | locus YJL164C, strain tpk1, hits give low values 0.989 | locus YJL166W, strain qcr8, hits give low values 0.936 | locus YJL168C, strain set2, hits give low values 1.01 | locus YJL187C, strain SWE1 (second series), hits give low values 1.02 | locus YJL187C, strain SWE1, hits give low values 0.993 | locus YJR043C, strain POL32, hits give low values 1.03 | locus YJR066W, strain TOR1, hits give low values 1 | locus YJR075W, strain HOC1, hits give low values 1.01 | locus YKL009W, strain mrt4, hits give low values 1 | locus YKL068W, hits give low values 0.997 | locus YKL085W, strain MDH1 (second series), hits give low values 0.999 | locus YKL085W, strain MDH1, hits give low values 0.999 | locus YKL160W, strain elf1, hits give low values 0.931 | locus YKR001C, strain vps1, hits give low values 1 | locus YKR026C, strain gcn3, hits give low values 0.975 | locus YKR091W, strain srl3, hits give low values 0.97 | locus YLL001W, strain dnm1, hits give low values 0.916 | locus YLL026W, hits give low values 0.987 | locus YLL041C, strain sdh2, hits give low values 0.987 | locus YLR027C, strain aat2, hits give low values 0.991 | locus YLR039C, strain RIC1, hits give low values 1.04 | locus YLR058C, strain SHM2, hits give low values 1.02 | locus YLR102C, strain apc9, hits give low values 0.999 | locus YLR113W, strain HOG1, hits give low values 1.06 | locus YLR221C, strain rsa3, hits give low values 0.956 | locus YLR258W, strain gsy2, hits give low values 0.979 | locus YLR262C, strain YPT6 (second series), hits give low values 0.97 | locus YLR262C, strain YPT6, hits give low values 1.02 | locus YLR268W, strain sec22, hits give low values 1.01 | locus YLR320W, strain mms22, hits give low values 0.941 | locus YLR330W, strain CHS5, hits give low values 1.01 | locus YLR342W, strain FKS1 (second series), hits give low values 1.01 | locus YLR342W, strain FKS1, hits give low values 0.974 | locus YLR357W, strain rsc2, hits give low values 0.965 | locus YLR370C, strain arc18, hits give low values 0.973 | locus YLR371W, strain rom2, hits give low values 1 | locus YLR384C, strain iki3, hits give low values 0.985 | locus YLR418C, strain cdc73, hits give low values 1.03 | locus YML016C, strain PPZ1, hits give low values 1.01 | locus YML032C, strain rad52, hits give low values 0.993 | locus YML120C, strain ndi1, hits give low values 0.925 | locus YML124C, strain tub3, hits give low values 1 | locus YMR058W, strain fet3, hits give low values 0.979 | locus YMR078C, strain ctf18, hits give low values 0.999 | locus YMR125W, strain sto1, hits give low values 0.935 | locus YMR129W, hits give low values 0.992 | locus YMR205C, strain PFK2, hits give low values 0.927 | locus YMR223W, strain ubp8, hits give low values 0.988 | locus YMR231W, strain pep5, hits give low values 0.993 | locus YMR263W, strain SAP30, hits give low values 1.02 | locus YMR307W, strain GAS1, hits give low values 1.07 | locus YNL067W, strain RPL9B, hits give low values 1.01 | locus YNL071W, strain lat1, hits give low values 0.986 | locus YNL153C, strain GIM3, hits give low values 1 | locus YNL183C, strain NPR1, hits give low values 0.986 | locus YNL209W, strain ssb2, hits give low values 0.976 | locus YNL233W, strain BNI4, hits give low values 1 | locus YNL248C, strain rpa49, hits give low values 0.968 | locus YNL250W, strain rad50, hits give low values 0.979 | locus YNL271C, strain bni1, hits give low values 0.995 | locus YNL298W, strain CLA4, hits give low values 0.999 | locus YNL307C, strain MCK1, hits give low values 0.996 | locus YNL322C, strain KRE1 (second series), hits give low values 0.974 | locus YNL322C, strain KRE1, hits give low values 1.01 | locus YNR049C, strain mso1, hits give low values 0.967 | locus YNR052C, strain pop2, hits give low values 1 | locus YOL006C, strain TOP1, hits give low values 1.06 | locus YOL012C, strain htz1 0.752 | locus YOL147C, strain pex11, hits give low values 0.998 | locus YOR001W, strain rrp6, hits give low values 1.01 | locus YOR061W, strain CKA2, hits give low values 1.01 | locus YOR069W, strain VPS5, hits give low values 1 | locus YOR070C, strain gyp1, hits give low values 0.993 | locus YOR080W, strain dia2, hits give low values 0.973 | locus YOR083W, strain WHI5, hits give low values 0.936 | locus YOR106W, strain vam3, hits give low values 0.932 | locus YOR136W, strain idh2, hits give low values 1.01 | locus YOR144C, strain elg1, hits give low values 1.01 | locus YOR184W, strain ser1, hits give low values 1.01 | locus YOR231W, strain MKK1, hits give low values 1.02 | locus YOR265W, strain rbl2, hits give low values 0.977 | locus YOR270C, strain vph1, hits give low values 0.988 | locus YOR290C, strain snf2, hits give low values 0.943 | locus YOR316C, strain cot1, hits give low values 0.997 | locus YPL051W, strain arl3, hits give low values 0.973 | locus YPL055C, strain LGE1, hits give low values 1.02 | locus YPL078C, strain atp4, hits give low values 0.928 | locus YPL106C, strain sse1, hits give low values 0.942 | locus YPL240C, strain hsp82, hits give low values 1 | locus YPL241C, strain CIN2, hits give low values 1.01 | locus YPL256C, strain CLN2, hits give low values 1.04 | locus YPR119W, strain clb2, hits give low values 0.995 | locus YPR141C, strain kar3, hits give low values 0.987 | locus YPR163C, strain tif3, hits give low values 1 | locus YPR167C, strain met16, hits give low values 1 | strain wtn01, hits give low values 0.995
